An excerpt weighted towards active compounds, which were near 12% of everything screened.
SARS PLP yeast = blocks SARS-CoV papain-like protease in a yeast assay | S. cerevisiae expressing SARS-CoV PLpro, growth rescue | Potency, µM (series often up to 32.9 µM), most hits filed as activators | actives 0.19% (n = 330,000) | AID 485353; calls by dose curve; note: nearly all actives have a fitted effect of over 55% in size
Pf growth 48h = P. falciparum growth inhibition at 48 hours (one generation) | P. falciparum luciferase growth in erythrocytes, 48 h | Potency, µM (titrated, usually from 28.7 µM), actives largely listed as inhibitors | actives 5.9% (n = 310,000)
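Luminescence readout; reporter = integrated firefly luciferase in P. falciparum. RBC culture at 2% hematocrit, 0.1% parasitemia final, 37 C/5% CO2; decreased signal taken as growth inhibition.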
Pf growth 96h = P. falciparum growth inhibition at 96 hours; AID 504834; Potency, µM (doses to about 28.7 µM), usual class: inhibitors; actives 6.9% (n = 320,000); P. falciparum luciferase reporter growth, 96 h
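Delayed-death screen, second-generation endpoint: infected erythrocytes, 2% hematocrit, 0.05% parasitemia final; 96 hours at 37 C, 5% CO2; luciferase detection reagent; luminescence decrease equals reduced growth.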
Sm TGR inh = S. mansoni TGR enzyme inhibition | Q962Y6 | purified TGR, DTNB reduction, TNB absorbance 405 nm | Potency, µM (doses to about 114 µM), hits mostly inhibitors | actives 3% (n = 360,000) | AID 485364; note: nearly all actives have a fitted effect of over 60% in size
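Kinetic colorimetric format: TGR-catalysed, NADPH-driven DTNB reduction monitored via TNB absorbance. Enzyme dispensed at 20 nM; compound exposure 15 min at room temperature before reaction start.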
Numbers stand for hits; - = inactive; ? = inconclusive; . = not tested or not shown; [ ] = another dose, or the depositor's remark. Unless noted, calls come from the whole dose curve; as a rule, active = well fitted curve in the direction sought with a large enough effect; inconclusive = small, poorly fitted or top-dose-only effect, or another doubt; inactive = no such curve, though single readings can be large; an effect the other way counts as inactive or inconclusive.

SMILES | SARS PLP yeast | Pf growth 48h | Pf growth 96h | Sm TGR inh
CN(CC(=O)Nc1ccc2c(c1)OCCO2)S(=O)(=O)c1ccc(Br)s1 | - | . | 13µM | -
Cc1ccc(NC(=O)C(Cc2c[nH]c3ccccc23)NC(=O)OCC(C)C)cc1 (stereo unspecified) | . | . | . | -
CC(C)OC(=O)CSc1nc(N2CCOCC2)c2c(c1C#N)CC(C)(C)OC2 | - | 4.65µM | ? | -
O=C(N[C@@H](Cc1ccccc1)C(=O)O)c1ccncc1 | - | - | - | -
CCC1=C2CC[C@H]3C(=O)N(C)C(=O)[C@H]3[C@H]2[C@@]2(Cc3ccccc3)C(=NCC(=O)OC)OC(=O)N2C1=O | - | - | ? | -
COc1cc(C(=O)n2nc(C)c(Sc3ccc(Cl)cc3)c2C)cc(OC)c1OC | . | . | . | -
CC(C)NC(=O)c1cnc(N2CCN(c3ccccn3)CC2)c2ccccc12 | - | ? | ? | -
O=S(=O)(c1ccccc1)N1N=C(c2ccc(Cl)cc2)CC1c1ccco1 (stereo unspecified) | - | 10.4µM | ? | 39.8µM
CCC(=O)N1CCc2cc(S(=O)(=O)Nc3ccccc3C)ccc21 | - | - | 0.93µM | -
Cc1noc2nc(-c3cccs3)cc(-c3nnc4n3CCCCC4)c12 | - | - | 11.7µM | -
COc1ccc2c(c1)C=C([C@@H]1C[C@H]3CN(c4ccccc4)C(=O)[C@]34CCCN14)CO2 | - | 1.5µM | ? | -
Cc1ccc(-c2ccc(CCC(=O)O)n2-c2ccc(C)c(Cl)c2)cc1 | . | . | . | 18µM
CCCC(=O)Nc1nnc(-c2ccco2)s1 | - | - | 13µM | ?
COc1n[nH]c(C(=O)Nc2cc(Cl)ccc2Cl)c1[N+](=O)[O-] | - | ? | 4.7µM | .
CCCCC(=O)OC1CCC2C3CCc4cc(O)ccc4C3CC[C@]12C (stereo partly specified) | . | - | - | .
CC(C)(C)c1cc(Cc2ccccc2)[nH]n1 | - | - | - | -
CCOc1cc(CNc2ccc(OC)cc2)cc(Br)c1OCC(=O)NC(C)(C)C | - | ? | 9.28µM | -
COc1cccc(-c2csc(N3CCN(C(=S)Nc4ccc(Cl)cc4)CC3)n2)c1 | - | ? | 10µM | -
CCOCCCn1c(SCC(=O)Nc2ccc(C)cc2)nc2ccccc2c1=O | . | . | . | -
Cc1ccc(OCCCSc2nc(-c3ccc(C(C)(C)C)cc3)nc3cc(=O)[nH]n23)cc1C | . | . | . | -
C[C@@H]1CC=C[C@H]2[C@H]1C(=O)N(Cc1ccccc1)[C@H]2c1ccc(-c2ccc(F)cc2)cc1F | - | ? | ? | -
FC(F)(F)C1=CC(c2ccccc2)=NCCN1 | - | ? | ? | -
S=C(NCc1ccncc1)Nc1cc(Cl)cc(Cl)c1 | - | 13µM | - | ?
COc1ccc(CN2CC(=O)N(c3ccccc3OC)C2=S)cc1OC | - | . | - | -
CCOC(=O)C(=NCC1CCCO1)NNc1cc(Cl)ccc1Cl (stereo unspecified) | - | ? | 10µM | ?
SMILES | SARS PLP yeast | Pf growth 48h | Pf growth 96h | Sm TGR inh
O=C(NCCOc1ccccc1)C(c1ccccc1)c1ccccc1 | - | ? | ? | -
CC1(CCc2ccc3c(c2)OCO3)NC(=O)c2ccccc2N1 (stereo unspecified) | - | - | - | ?
CCOc1ncccc1C(=O)N(C)CC(=O)Nc1ccc(C)cc1 | - | - | - | -
COc1ccc(S(=O)(=O)NCC(=O)N(CC(=O)NCC2CCCO2)Cc2ccc(F)cc2)cc1 (stereo unspecified) | - | - | - | -
C=CCn1c(SCc2cc(=O)n3cc(C)ccc3n2)nnc1-c1ccc(F)cc1 | - | - | 5.2µM | -
CCC(=O)N1CCc2cc(Br)cc(S(=O)(=O)NCCc3cccc(C)c3)c21 | . | . | . | -
CC(Sc1ccccc1)C(=O)NCCc1ccccc1 (stereo unspecified) | - | - | 9.3µM | -
COc1cccc(-c2csc(N3CCN(C(=S)Nc4cccc(C)c4)CC3)n2)c1 | - | ? | ? | .
CCOC(=O)c1ccc(N/C=C/C(=O)c2ccc(OC)c(OC)c2)cc1 | - | - | - | -
COc1ccc(S(=O)(=O)NCc2nc3nc(C)cc(C)n3n2)cc1 | . | . | . | -
C#CCCc1ccccc1/C=[N+](/C)[O-] | - | ? | - | 11.2µM
COc1ccc(C)cc1S(=O)(=O)N(CC(=O)Nc1cccc([N+](=O)[O-])c1)c1ccc(C)c(C)c1 | - | 13.1µM | - | -
COc1ccc(Cl)cc1NC(=S)NCc1ccccn1 | - | - | ? | -
O=C1C=C(Nc2ccccc2)CC(c2ccccc2)C1 (stereo unspecified) | - | - | 1.9µM | -
Cc1ccc(-c2nc(NC(=O)c3cc(C(C)(C)C)nn3C)sc2C)cc1Cl | - | 1.85µM | 2.08µM | -
CCCC(=O)c1c(C)c2ccccc2n1C | - | - | 3.3µM | -
COC(=O)CN1C(=O)Nc2ccc(Br)cc2C1c1ccccc1Cl (stereo unspecified) | - | . | . | -
CNC(=O)COc1ccc(Nc2nnc(-c3ccc(C)c(S(=O)(=O)NC(C)(C)C)c3)c3ccccc23)cc1 | . | . | . | -
Cc1cccc(OCC(=O)Nc2nnc(-c3ccco3)s2)c1 | - | - | 5.2µM | 14µM
Cc1cccc(N2CCN(C(=O)NC(C)c3ccc(F)c(F)c3)CC2)c1C (stereo unspecified) | - | 12µM | 12µM | -
Cc1ccc(S(=O)(=O)c2cc3c(=O)n4ccccc4nc3n(Cc3ccco3)c2=N)cc1C | - | ? | 12µM | -
Nc1nc(Nc2ccccc2)nc(C(F)(F)F)n1 | - | - | 7.4µM | -
Cc1nn(-c2ccc(N3CCOCC3)nn2)c(C)c1CCC(=O)NCc1ccc(Cl)cc1 | . | . | . | -
Cc1nn2c(-c3cccc(NC(=O)c4ccccc4)c3)nnc2c2ccccc12 | . | . | . | -
COc1ccc2nc(NC(=O)C3CCCN(S(=O)(=O)c4cccc5nonc45)C3)sc2c1 (stereo unspecified) | - | 13µM | - | -
SMILES | SARS PLP yeast | Pf growth 48h | Pf growth 96h | Sm TGR inh
Cc1nnc(SC(C)C(=O)N2CCc3ccccc32)s1 (stereo unspecified) | - | - | . | -
CCOC(=O)CSc1nc2cc3c(cc2c(=O)n1Cc1ccc(C(=O)NCCc2ccc(OC)c(OC)c2)cc1)OCO3 | . | . | . | -
COc1cc(NC(=O)CNc2ccc(Cl)c(S(=O)(=O)N3CCOCC3)c2)cc(OC)c1 | - | 5.2µM | ? | -
C(=N\Nc1nccc(-c2cccnc2)n1)/c1ccccc1 | - | ? | - | -
Cc1ccc(S(=O)(=O)N2CCN(C(=O)NCc3ccc(C(=O)O)cc3)CC2)cc1 | - | - | - | -
CCOC(=O)c1ccc(NC(=O)COc2ccc(CNC3CCCCC3)cc2OC)cc1 | - | 4.65µM | - | -
O=C(/C=C/c1ccc(Cl)cc1)N(Cc1ccccc1)C1CCS(=O)(=O)C1 (stereo unspecified) | - | - | ? | -

Screening results as filed in PubChem BioAssay.
